Experimental data reported in PubChem BioAssay.
Activity calls are given as the source filed them.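 The calls were made as follows, unless noted: active = compounds lowering colon cancer cell viability after pretreatment blocking the GSK3B kinase; inactive = the rest.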

Experiments:
[1] = stimulators of nuclear beta-catenin in C2C12, primary screen, imaging, WNT3A-conditioned medium, mouse C2C12, NPC library (AID 1117326; in the data active = nuclear beta-catenin stimulation mostly above about 4.2%, no sharp cut-off; inactive = mostly below about 10%; also: reference of the scale not given here); details: stronger effect = higher value
[2] = stimulators of insulin release from INS-1E, primary screen, cell-based, 5 mM glucose, NPC library (AID 1117329;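 active = compound raises insulin release from rat beta cells at 5 mM glucose, no numeric limit stated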; also: reference of the scale not given here); details: rat INS-1E insulin secretion, at 10 µM, stronger effect = higher value
[3] = growth inhibition of GSK3B-pretreated HCT116 cells – cell-based, CellTiter-Glo, 0.2 to 20 µM (AID 1117336); details: HCT116 viability after GSK3B inhibitor, at 20 µM, stronger effect = higher value
[4] = inhibition of endothelial tube formation, primary screen, imaging, VEGF stimulated, CD31 staining, tube area, NPC library (AID 1117340;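 active = compound that reduces growth-factor-driven endothelial tube area in a mixed cell culture, no cutoff stated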); details: VEGF-stimulated ADSC/ECFC co-culture, at 10 µM, stronger effect = higher value
[5] = glucagon-like peptide 1 release enhancers, primary assay, NCI-H716 cell line, NPC library (AID 1117341;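 active = compound raises GLP1 secretion from the human gut endocrine cells, with no numeric limit stated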; also: reference of the scale not given here); details: NCI-H716 cells, at 10 µM, stronger effect = higher value
[6] = HCT116 colon cancer cell growth inhibition, primary screen, CellTiter-Glo luminescence, NPC library (AID 1117342;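 active = compounds that lower survival of HCT116 colon cancer cells in the luminescence readout, no numeric limit stated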); details: at 20 µM (top of the series)
[7] = CellTiter-Glo luminescent readout of SW480 viability loss, NPC library primary (AID 1117343;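 active = compounds that lower viability of the colon cancer cells in the luminescence readout, with no numeric limit stated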); details: CellTiter-Glo luminescence; at 20 µM (top of the series)
[8] = decreased DLD-1 cellular survival, CellTiter-Glo luminescent readout, NPC compound collection, primary HTS (AID 1117346;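 active = compounds that lower survival of DLD-1 colon cancer cells in the luminescence readout, no cutoff given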); details: DLD-1 viability, CellTiter-Glo luminescence; at 20 µM (top of the series)

| Compound | nuclear beta-catenin stimulation ([1]; at 10 µM) | nuclear beta-catenin stimulation ([1]; stimulation, at 2 µM) [%] | insulin secretion stimulation [2] | viability decrease [3] | tube area decrease [4] | GLP1 secretion stimulation [5] | inhibition of viability [6] | viability decrease (inhibition) [7] | viability decrease (inhibition) [8] |
| --- | --- | --- | --- | --- | --- | --- | --- | --- | --- |
| CCC1(c2cnc[nH]2)Cc2ccccc2C1 | 1.2% (inactive) | 1.5 | 13.1% (inactive) | 38% (inactive) | 22.4% (inactive) | -3.3% (inactive) | -0.4% (inactive) | 19.3% (inactive) | 38.2% (inactive) |
| CC(C)CCCC(C)CCCC(C)CCCCC(C)CCCC(C)CCCC(C)C (centres undefined) | -1.2% (inactive) | -0.8 | -1.6% (inactive) | -26.9% (inactive) | 4.8% (inactive) | -2.5% (inactive) | -10.1% (inactive) | 22.4% (inactive) | -26.5% (inactive) |
| Cc1ccc2ccc(Cl)cc2n1 | -0.9% (inactive) | -2.1 | 1.25% (inactive) | -1.7% (inactive) | -2.2% (inactive) | -2.9% (inactive) | 2.4% (inactive) | 1.2% (inactive) | -3.7% (inactive) |
| CCC(=O)Oc1ccc2c(c1)CC[C@@H]1[C@@H]2CC[C@@]2(C)[C@H]1C[C@@H](OC(=O)CC)[C@@H]2OC(=O)CC | 1.7% (inactive) | 1.2 | 2.5% (inactive) | -51.4% (inactive) | 28.9% (inactive) | -6.9% (inactive) | 31.7% (inactive) | 67.4% (active) | -2.6% (inactive) |
| COC1=C(OC)C(=O)C(CC=C(C)CCC=C(C)CCC=C(C)CCC=C(C)CCC=C(C)CCC=C(C)CCC=C(C)CCC=C(C)CCC=C(C)CCC=C(C)C)=C(C)C1=O | 0.8% (inactive) | 1.2 | 3.9% (inactive) | 13.5% (inactive) | -5.2% (inactive) | 1.9% (inactive) | 4.6% (inactive) | -7.3% (inactive) | 1.9% (inactive) |
| Cc1ncc(C[n+]2csc(CCOP(=O)(O)O)c2C)c(N)n1 | 0.8% (inactive) | -0.6 | -0.4% (inactive) | -15.6% (inactive) | -8.2% (inactive) | 1% (inactive) | -0.4% (inactive) | -13.2% (inactive) | 17.1% (inactive) |
| Cc1oc(-c2ccccc2)nc1CCC(=O)c1ccc(CC2SC(=O)NC2=O)cc1 (centres undefined) | 3.2% (inactive) | -0.4 | 3.5% (inactive) | 97.3% (active) | 9.6% (inactive) | 12.7% (inactive) | 95.4% (active) | 120% (active) | 96.5% (active) |
| CN(C)C(=S)SC(=S)N(C)C | 31.6% (inactive) | 11.3 | -0.3% (inactive) | -6.55% (inactive) | -36.6% (inactive) | 4.1% (inactive) | 11.5% (inactive) | 35.3% (inactive) | 0.2% (inactive) |
| O=S(c1cc(Cl)cc(Cl)c1O)c1cc(Cl)cc(Cl)c1O | -0.5% (inactive) | -1.3 | 4.7% (inactive) | 110% (active) | 92.8% (active) | 27.8% (active) | 112% (active) | 126% (active) | 101% (active) |
| O=C(O)c1ccccn1 | 1.7% (inactive) | 0.9 | -0.2% (inactive) | 31.1% (inactive) | -6.5% (inactive) | 1.3% (inactive) | -1.6% (inactive) | 10.7% (inactive) | 22% (inactive) |
| Cn1cc(C(=O)[C@@H]2CCc3nc[nH]c3C2)c2ccccc21 | 2.4% (inactive) | -0.1 | 5.1% (inactive) | 2.2% (inactive) | 17.2% (inactive) | 0.6% (inactive) | -2.5% (inactive) | 11.2% (inactive) | -4.05% (inactive) |
| C[C@H]1O[C@@H](O[C@H]2CC[C@@]3(C)[C@H](CC[C@@H]4[C@@H]3C[C@@H](O)[C@]3(C)[C@@H](C5=CC(=O)OC5)CC[C@]43O)C2)C[C@H](O)[C@@H]1O[C@H]1C[C@H](O)[C@H](O[C@H]2C[C@H](O)[C@H](O[C@@H]3O[C@H](CO)[C@@H](O)[C@H](O)[C@H]3O)[C@@H](C)O2)[C@@H](C)O1 | -1% (inactive) | -0.7 | -0.5% (inactive) | 65% (active) | 108% (active) | 8% (inactive) | 54.5% (active) | 69.4% (active) | 79.5% (active) |
| O=C(O)[C@@H]1CCCN1 | 0.9% (inactive) | 1.2 | 1.6% (inactive) | 2.9% (inactive) | -4% (inactive) | -1.7% (inactive) | 36.6% (inactive) | 42.8% (inactive) | 57.9% (active) |
| O=C(O)Cc1ccc(CCNS(=O)(=O)c2ccc(Cl)cc2)cc1 | 0% (inactive) | 0.1 | 0.2% (inactive) | -5.1% (inactive) | 3.3% (inactive) | -2.9% (inactive) | -4% (inactive) | 1.5% (inactive) | -6.1% (inactive) |
| CC(C)NC(=O)c1ccc(C=O)cc1 | 0% (inactive) | -0.8 | -0.75% (inactive) | 18.8% (inactive) | -7.2% (inactive) | 2.1% (inactive) | -5.1% (inactive) | -15.1% (inactive) | -5.8% (inactive) |
| CC(C)C[C@H](NC(=O)CNC(=O)[C@H](Cc1ccc(O)cc1)NC(=O)[C@H](CO)NC(=O)[C@H](Cc1c[nH]c2ccccc12)NC(=O)[C@H](Cc1cnc[nH]1)NC(=O)[C@@H]1CCC(=O)N1)C(=O)N[C@@H](CCCN=C(N)N)C(=O)N1CCC[C@H]1C(=O)NCC(N)=O (stereo in doubt) | -1% (inactive) | -0.5 | -0.4% (inactive) | 0.3% (inactive) | 19.8% (inactive) | 6% (inactive) | 6.7% (active) | 11.3% (inactive) | -1.2% (inactive) |

| Compound | nuclear beta-catenin stimulation ([1]; at 10 µM) | nuclear beta-catenin stimulation ([1]; stimulation, at 2 µM) [%] | insulin secretion stimulation [2] | viability decrease [3] | tube area decrease [4] | GLP1 secretion stimulation [5] | inhibition of viability [6] | viability decrease (inhibition) [7] | viability decrease (inhibition) [8] |
| --- | --- | --- | --- | --- | --- | --- | --- | --- | --- |
| Cc1cc2nc3c(=O)[nH]c(=O)nc-3n(C[C@H](O)[C@H](O)[C@H](O)COP(=O)(O)OP(=O)(O)OC[C@H]3O[C@@H](n4cnc5c(N)ncnc54)[C@H](O)[C@H]3O)c2cc1C | -2.2% (inactive) | 0.2 | 5.5% (inactive) | -3.6% (inactive) | -2.4% (inactive) | -3.7% (inactive) | -18.9% (inactive) | 16.1% (inactive) | -48.9% (inactive) |
| CCN(CC)CC(=O)Oc1ccc(NC(C)=O)cc1 | -0.5% (inactive) | 6.1 | -0.7% (inactive) | 0.8% (inactive) | -10.3% (inactive) | -0.7% (inactive) | 1.8% (inactive) | 2.2% (inactive) | -9.7% (inactive) |
| CC(C)=CCOc1ccc(/C=C/C(=O)c2ccc(OCC=C(C)C)cc2OCC(=O)O)cc1 | 10.1% (inactive) | -0.2 | 0.6% (inactive) | 99.2% (active) | 108% (active) | -0.1% (inactive) | 99.6% (active) | 102% (active) | 102% (active) |
| Oc1ccc(Cl)cc1Sc1cc(Cl)ccc1O | 4.4% (inactive) | 0 | 4.5% (inactive) | 100% (active) | 101% (active) | 47.3% (active) | 102% (active) | 122% (active) | 103% (active) |
| O=C(CCN1CCN2CCCC2C1)N1c2ccccc2Sc2ccc(Cl)cc21 (centres undefined) | 1.1% (inactive) | 0.2 | 63.8% (active) | 49.9% (inactive) | 8% (inactive) | 8.5% (inactive) | 61.4% (active) | 99.3% (active) | 49.5% (inactive) |
| COc1ccccc1N1CCN(CC(O)COc2cc(OC)c(OC)c(OC)c2)CC1 (centres undefined) | 0.2% (inactive) | 0.4 | 1.5% (inactive) | 16.1% (inactive) | 56.8% (active) | 4.5% (inactive) | 20.9% (inactive) | -2.1% (inactive) | 8.5% (inactive) |
| CCN(CC)CCN | 0.4% (inactive) | -1.7 | 1.7% (inactive) | -6% (inactive) | 5.8% (inactive) | -1% (inactive) | -0.4% (inactive) | 1.2% (inactive) | -10.7% (inactive) |
| COc1cc(C(=S)N2CCOCC2)cc(OC)c1OC | -0.6% (inactive) | 2 | 1.5% (inactive) | -0.85% (inactive) | -15.3% (inactive) | -0.3% (inactive) | -1.2% (inactive) | 9.6% (inactive) | 1.7% (inactive) |
| COCCc1ccc(OCC2CO2)cc1 (centres undefined) | 0.9% (inactive) | 0.3 | 0.8% (inactive) | -8% (inactive) | -12.7% (inactive) | 0.8% (inactive) | -0.6% (inactive) | 14.3% (inactive) | 3.3% (inactive) |
| CCOC(=O)NNc1ccc(N(CC)CC(C)O)nn1 (centres undefined) | -1.1% (inactive) | 0.1 | 0.3% (inactive) | -1% (inactive) | -17.2% (inactive) | 1.1% (inactive) | 6.1% (inactive) | 2.6% (inactive) | 1% (inactive) |
| O=C(O)c1cn(C2CC2)c2cc(Cl)c(F)cc2c1=O | 0% (inactive) | -1.8 | 2.05% (inactive) | 55.5% (active) | -14.6% (inactive) | -3.9% (inactive) | 42.5% (inactive) | -3.8% (inactive) | -3.8% (inactive) |
| O=C(/C=C/c1ccccc1)NCCO | 1.1% (inactive) | 1.4 | -2.3% (inactive) | -9.8% (inactive) | 26.7% (inactive) | -1.5% (inactive) | 12.9% (inactive) | -3.5% (inactive) | -16.4% (inactive) |
| CCOCCOC(=O)/C=C/c1ccc(OC)cc1 | 1.4% (inactive) | 1 | -1.7% (inactive) | -11.8% (inactive) | 18.9% (inactive) | -4% (inactive) | -4.53% (inactive) | 17.1% (inactive) | 9.7% (inactive) |
| CCCCNc1ccc(C(=O)OCCN(CC)CC)cc1 | 4% (inactive) | 1.7 | 7.25% (inactive) | 50.2% (active) | 19.5% (inactive) | 3.7% (inactive) | 81.8% (active) | 60.6% (active) | 88.7% (active) |
| O=P(O)(O)C(O)(Cc1cnc2ccccn12)P(=O)(O)O | -0.5% (inactive) | 1.4 | -0.3% (inactive) | 2.2% (inactive) | 7.8% (inactive) | 4.3% (inactive) | 13.5% (active) | 3.6% (inactive) | 9.7% (inactive) |
